Assay outcomes from PubChem.
D1 ag – activates the human D1 dopamine receptor; P21728; HEK293 T-REx D1 cells, calcium flux, agonist mode; activation, % at 2 µM; 360,000 compounds, 1% hits; AID 504660; in the data active = activation above about 30%
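Agonism was scored from calcium flux recorded over 180 s (1 read/s) after pintool compound addition, following a 10-cycle baseline. Cells were inducible force-coupled HEK293 TREx D1, plated overnight at 30 C and loaded with no-wash calcium dye.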
D1 antag – blocks dopamine activation of the human D1 receptor; HEK293 TREx D1 cells, calcium flux, dopamine EC80; stronger effect = lower value; activity change, negative = inhibition, % at 10 µM; 360,000 compounds, 3.2% hits; in the data active = activity change below about -30%
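Cells carrying a force-coupled, tetracycline-inducible human D1 receptor report calcium flux. Each well gets a 10 s baseline, compound with 180 s monitoring, then an EC80 dopamine stimulus with a second 180 s kinetic read.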
D1 PAM – enhances dopamine response at the human D1 receptor; P21728; HEK293 TREx D1 cells, calcium flux, dopamine EC20 potentiation; potentiation, % at 10 µM; 360,000 compounds, 0.036% hits; AID 504651; in the data active = potentiation above about 30%
DRD3 agonist – activates the human D3 dopamine receptor; D3R DiscoveRx beta-arrestin cells, luminescence, 90 min; max activation, %; 410,000 compounds, 0.58% hits; in the data active = max activation above about 30%
Target sequence (P35462 whole entry, looked up): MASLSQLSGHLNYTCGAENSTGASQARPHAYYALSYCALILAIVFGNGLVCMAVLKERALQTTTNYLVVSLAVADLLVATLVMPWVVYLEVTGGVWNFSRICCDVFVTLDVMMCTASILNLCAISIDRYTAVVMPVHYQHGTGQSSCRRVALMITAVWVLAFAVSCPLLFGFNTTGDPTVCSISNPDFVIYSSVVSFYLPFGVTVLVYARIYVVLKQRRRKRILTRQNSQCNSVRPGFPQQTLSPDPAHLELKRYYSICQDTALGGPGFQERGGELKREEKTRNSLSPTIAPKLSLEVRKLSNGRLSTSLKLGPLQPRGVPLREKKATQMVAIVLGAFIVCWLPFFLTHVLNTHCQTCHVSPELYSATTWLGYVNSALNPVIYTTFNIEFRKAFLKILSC
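Cells at 1500/well, incubated overnight, then treated with pinned compounds (dopamine as control) for 90 min at 37 degrees C. DiscoveRx reagent added for 30 - 60 minutes at room temperature; luminescence read.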
D3 antag – blocks the human D3 dopamine receptor; P35462; D3R cells, DiscoveRx beta-arrestin luminescence, antagonist mode; stronger effect = lower value; max response, negative = inhibition, %; 360,000 compounds, 2.5% hits; in the data active = max response below about -50%; inconclusive = no clear call, values can overlap the other calls
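Cells plated overnight at 1500 cells/well, then exposed to library compounds with dopamine controls for 90 minutes at 37 degrees C. DiscoveRx reagent added for 30–60 minutes at room temperature; luminescence read, quantitative HTS format.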
Large screens that a line does not name were inactive. Rows were chosen to be rich in hits. Some 6% of all compounds tested hit in one or more screens of this group.

CCCc1cnc2c(c1SCc1cccc(F)c1)c(=O)n(C)c(=O)n2C	none (no result: D1 antag, D3 antag)
CC(C)C(=O)Nc1cccc(C(=O)OCC(=O)c2ccc(Cl)cc2Cl)c1	DRD3 agonist 30.5
COc1nsnc1N1CCOCC1	none
CCOCCc1nn2c(=O)cc(COC(=O)c3ccccc3OC)nc2s1	D1 antag -32 (no result: D3 antag)
CCCOC(=O)CSc1nc(N)c(C#N)c(CC)c1C#N	D1 antag -40.3
CN1CCC[C@@H]1c1cccnc1	none (no result: D1 ag, D1 antag, D1 PAM, D3 antag)
COC(=O)c1cn(C(=O)c2ccc(OC)c(OC)c2)c2ccccc12	D1 antag -46.9
C=CCn1c(SCC(=O)N2CCCC2=O)nc2sc(CC)cc2c1=O	none
CCc1ccc(OC2(C)CCN(Cc3ccc(SC)cc3)C2)cc1 (configuration not stated)	D3 antag -59.8 (no result: D1 ag, D1 antag, D1 PAM)
CCOc1cccc(-c2c(C(=O)N/N=C(\C)c3cccs3)nnn2-c2nonc2N)c1	D1 ag 94.9
C=CCc1cc(Cl)ccc1OCCNCCN1CCOCC1	D1 antag -87, D3 antag inconclusive
Cc1cccc(Nc2c([N+](=O)[O-])c(=O)n(C)c3ccccc23)c1	none
Cc1cc(N2CCN(c3nc4ccccc4s3)CC2)n2ncnc2n1	D1 antag -32.0
COc1ccc(-c2noc(-c3nnn(-c4ccc(C(C)C)cc4)c3C)n2)cc1OC	DRD3 agonist 36 (no result: D3 antag)
Brc1ccc(CNc2ccc3ncccc3c2)cc1	D1 antag -40.5
CCCCC(CC)CCC(CC(C)C)OS(=O)(=O)O (configuration not stated)	none (no result: D1 ag, D1 antag, D1 PAM, D3 antag)
Cn1nc(C(F)(F)F)c2cc(C(=O)Nc3ccc(F)cc3)sc21	none
CS(=O)(=O)N1CCCC(C(=O)c2cccc(Cl)c2)C1 (configuration not stated)	none
COc1ccccc1-n1cnc2cc(NS(=O)(=O)c3ccc(Br)cc3)ccc21	D1 antag -38.5
COc1ccc(OC)c(/C=C2\SC(=S)N(Cc3cccnc3)C2=O)c1	D1 ag 47.6
Cc1ccc(S(=O)(=O)c2nc(S(=O)(=O)c3ccccc3)sc2N2CCN(C)CC2)cc1	D3 antag -85.8
COc1ccc(C)cc1NC(=O)C1CC(=O)N(CCc2ccccc2)C1 (configuration not stated)	DRD3 agonist 40.2
CC1C/C(=C/c2ccccn2)C(=O)/C(=C/c2ccccn2)C1 (configuration not stated)	D3 antag -60
COc1ccccc1C(=O)Nc1ccc2nc(SCCOc3ccccc3C)sc2c1	none (no result: D3 antag)
N#Cc1c(-c2ccccc2)cc(-c2cccs2)nc1SCC(=O)O	D3 antag -55.2
CCn1c(O)c(N=NC(=O)CNC(=O)c2ccco2)c2ccccc21	none
Cn1nnnc1Sc1ncnc2scc(-c3ccccc3C#N)c12	none (no result: DRD3 agonist, D3 antag)
Cc1ccccc1Cn1c(CN2CCC(C(=O)NCc3cccnc3)CC2)cc2ccccc21	none (no result: D3 antag)
CCc1ccc(C(=O)c2cn(CC(=O)Nc3ccc4c(c3)OCO4)c3ccc(CC)cc3c2=O)cc1	none (no result: D3 antag)
O=C(O)c1ccccc1C(=O)Nc1ccc(Oc2cccc(C(F)(F)F)c2)nc1	none
Cc1c(Cl)cccc1NC(=O)c1ccc2c(c1)CCCN2S(C)(=O)=O	none (no result: D3 antag)
CC(CSC(=O)c1ccccc1)C(=O)N1C[C@@H](Sc2ccccc2)C[C@H]1C(=O)O (some centres not stated)	none (no result: D1 ag, D1 antag, D1 PAM, D3 antag)
COCCn1c(C)cc(C(=O)COC(=O)c2cncc(Br)c2)c1C	none
COc1ccc(C2(C(=O)Nc3cc(C)on3)CCOCC2)cc1	D1 antag -60.1
O=C(Cn1c(=O)n(Cc2nc(-c3ccccc3)no2)c(=O)c2cc3c(cc21)OCO3)Nc1cccc(C(F)(F)F)c1	none (no result: D3 antag)
CNc1cccccc1=S	D1 antag -56, D3 antag inconclusive
Cc1cccc(N2CCN(c3ccc(C(=O)O)cc3NC(=O)c3cccc(Cl)c3)CC2C)c1 (configuration not stated)	none (no result: D3 antag)
COc1ccc(CN2CCC3CC2c2cc(Cl)ccc23)cc1 (configuration not stated)	D3 antag -59.1 (no result: D1 ag, D1 antag, D1 PAM)
C[C@@H](NC(=O)c1nc[nH]c1C(=O)N[C@@H](Cc1ccccc1)C(=O)OC(C)(C)C)c1ccccc1	none
Cc1cc2oc(C(=O)NCc3ccncc3)c(C)c2cc1C	D1 antag -36.4
Cc1cccc(CNCc2ccccc2)c1	none
COc1ccc(CCNC(=O)c2ccc3c(c2)c(C)c(C)n3Cc2ccc(F)cc2)c(OC)c1OC	D1 antag -55 (no result: D3 antag)
COc1ccc(-c2cc(C(F)(F)F)nc(SCC(=O)N3CCCCC3)n2)cc1OC	none (no result: D3 antag)
CCOC(=O)c1ccc(NC(=O)Nc2cc3c(cc2N2CCCC2)n(C)c(=O)n3C)cc1	D1 antag -32 (no result: D3 antag)
Nc1c(C(=O)NCc2ccc3c(c2)OCO3)nnn1Cc1ccc(Br)cc1	D1 ag 31
O=[N+]([O-])c1ccc2nc(Cl)nc(-c3ccccc3)c2c1	D1 antag -33.6, D3 antag -56.0
O=C(Nc1ccc2ccccc2c1)C(c1ccccc1)C1CCCC1 (configuration not stated)	none
CCSc1nc2ccccc2n1C(=O)/C=C/c1ccc(OC)c(OC)c1	D3 antag -51.2
CCCCOc1ccccc1N1CCN(CCCN2C(=O)C3CCCN3C2=O)CC1 (configuration not stated)	D3 antag -87
Cc1cc(C)cc(C(=O)N2CCN(Cc3ccc4c(c3)OCO4)CC2)c1	none
O=C(Cc1ccccc1)NNc1ccc2ccccc2c1	D1 antag -49
CCN(CC)Cc1csc(C(N)=O)c1	D3 antag -52.8
Cn1nnnc1SCCCNCc1ccccc1OCc1ccccc1Cl	D1 ag 119.3, D1 antag -46.0 (no result: D3 antag)
O=C(CCc1nc2ccccc2c(=O)[nH]1)OCc1ccc(-c2ccccc2)cc1	D1 antag -39
O=C(Cc1ccc(F)cc1)Nc1cccc(-c2nc3cccnc3s2)c1	none (no result: D3 antag)
O=C1Nc2c(Cl)cccc2C1=O	D3 antag inconclusive (no result: D1 ag, D1 antag, D1 PAM)
COc1ccc(CC(C)N2CCN(c3ccccc3)CC2)cc1OC (configuration not stated)	D3 antag -147
